Shown are actives, neighbours in structure and some others; about 1.3% of the full set was active somewhere.
LYPLA1 inh: LYPLA1 (human) inhibition in PME1 counter-screen | O75608 | recombinant LYPLA1, FP-Rh probe fluorescence polarization | inhibition, % at 5.9 µM | 320,000 compounds, 0.16% hits;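 active means inhibition above the mean of all tested compounds plus 3 SD, set per campaign, cut at about 14% in these data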;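 further: inhibitors block serine hydrolase probe labeling of LYPLA1 so polarization falls; 0% = enzyme with DMSO and 100% = wells lacking LYPLA1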
Fam108B counter: blocks mouse Fam108B hydrolase in RBBP9 counter-screen | 300,000 compounds, 0.33% hits | inhibition, % at 9.51 µM | recombinant Fam108B, FP-Rh probe fluorescence polarization;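 active means inhibition above the screen mean inhibition plus 3 SD, computed separately per campaign, cut at about 18% in these data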;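 further: inhibitors lower polarization as less probe binds the enzyme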
PME-1 primary: PME-1 (human) inhibition | Q9Y570 | recombinant PME-1, FP-Rh probe fluorescence polarization | inhibition, % at 5.9 µM | 320,000 compounds, 0.53% hits | AID 2130;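 active means inhibition above the campaign mean of all compounds plus 3 SD, cut at about 26% in these data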;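 further: competitive labeling of PME-1 active site by serine hydrolase directed probe; 0% = PME-1 with DMSO and 100% = wells lacking PME-1 enzyme; inhibitors block probe labeling so polarization falls and inhibition rises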
LYPLA2 inh: counter-screen for PME1 inhibitors: inhibitors of human LYPLA2 | recombinant LYPLA2, FP-Rh probe fluorescence polarization | inhibition, % at 5.9 µM | 320,000 compounds, 0.38% hits;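 active means inhibition above the screen-wide mean plus 3 SD, limit set per campaign, cut at about 26% in these data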;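 further: 0% = LYPLA2 with DMSO and 100% = wells lacking LYPLA2 enzyme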
PREPL inhibitor: human PREPL enzyme inhibition; 320,000 compounds, 0.68% hits; recombinant PREPL, fluorescence polarization activity-based probe; AID 2751; inhibition, % at 5.96 µM; in the data active means inhibition above about 43%;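 further: 0% = enzyme with DMSO and 100% = wells lacking enzyme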
* hit, by the source's call; x = no result given.

SMILES	LYPLA1 inh	Fam108B counter	PME-1 primary	LYPLA2 inh	PREPL inhibitor
CCN1CCN(c2nc3c(c(=O)n(C)c(=O)n3C)n2Cc2cccc3ccccc23)CC1	2.7	-1.3	0.1	3.4	46.1*
COc1ccccc1/C=C/C=N/n1c(-c2cc(-c3ccccc3)n[nH]2)n[nH]c1=S	-8.8	2.2	26.8*	0.2	8.0
Cc1noc(C)c1CSc1nc2ccccc2nc1NS(=O)(=O)c1ccc(Cl)cc1	-6.1	-6.2	27.4*	-0.1	4.8
COc1ccc(CN(C)CC(=O)c2c(N)n(Cc3ccccc3)c(=O)n(C)c2=O)c(OC)c1	0.1	-0.5	-2.9	1.0	47.4*
O=S(=O)(/N=C(/NC(=S)Nc1ccccc1)c1ccccc1)c1ccc(Cl)cc1	-0.7	4.2	-4.5	-0.4	-3.3
CCC1CSC(=Nc2ccc(C)cc2)N1C(=O)CN1C(=O)NC2(CCCC2)C1=O (centres undefined)	4.0	-1.6	3.8	9.2	-2.3
COc1cc(/C=C(\C#N)c2nc3ccccc3[nH]2)ccc1OC(=O)c1ccco1	-14.0	-15.0	-12.9	-16.4	79.6*
CC(C)(C)c1ccc(NC(=O)COC(=O)c2ccc([N+](=O)[O-])s2)cc1	-0.3	11.7	32.8*	16.1	24.4
O=C(N/N=C/c1sc(N2CCOCC2)nc1-c1ccccc1)c1ccccc1O	-4.1	14.7	51.0*	-8.6	15.8
O=c1[nH]c(C2CCN(S(=O)(=O)c3ccc(F)cc3)CC2)nc2c1nnn2Cc1ccc2c(c1)OCCO2	-2.8	-8.1	32.2*	-0.5	1.1
CCOc1cc(-c2cc(-c3ccc(N)cc3)nc(N)c2C#N)ccc1O	2.1	13.8	41.1*	-5.5	24.1
COc1ccccc1/C=N/NC(=O)c1[nH]c(C)c(C(=O)N/N=C/c2ccccc2OC)c1C	-19.1	-3.7	-22.5	-32.5	-0.4
CCNc1sc(C(=O)c2cccs2)c(N)c1-c1nc2ccccc2s1	1.4	4.1	12.8	0.4	9.7
N#C/C(=C(\O)c1cc(Cl)sc1Cl)c1nc2ccccc2[nH]1	-0.5	11.8	34.7*	-1.6	7.8
COc1ccc(N=CC2=C(Nc3ccc(OC)cc3)c3c(C)nn(-c4ccccn4)c3CC2)cc1	49.9*	47.3*	57.4*	49.2*	72.5*
CCCN(CCC)CCCNC(=O)c1cn(CC)c2ccc(S(=O)(=O)N(C)C3CCCCC3)cc2c1=O	-4.4	3.8	49.1*	-8.2	13.1
COc1cc2c(cc1NC(=O)Nc1ccc(C)cc1)oc1ccccc12	-7.2	4.6	11.7	-17.6	2.2
O=C(CCNC(=O)c1ccco1)Nc1ccc(OC(F)(F)F)cc1	-1.5	0.1	4.4	3.0	-3.9
CC(C)(C)c1ccc(NC(=O)C2=CC=CN3CCS(=O)(=O)N=C23)cc1	-0.1	x	54.7*	2.0	8.1
CC(C)NC(=S)N=Nc1c(O)[nH]c2ccc(C(C)C)cc12	1.3	0.8	28.6*	0.5	20.4
COC(=O)C1=C(C)NC(=S)NC1c1ccc(-c2cc(Cl)ccc2Cl)o1 (centres undefined)	-13.9	-5.3	-13.1	-21.2	-24.5
N#Cc1c(N)n(CCOC(=O)c2cccc([N+](=O)[O-])c2)c2nc3ccccc3nc12	-0.7	0.0	31.1*	-1.3	4.6
CC(=O)c1ccc(NC(=O)C(C)N2CCN(C/C=C/c3ccccc3)CC2)cc1 (centres undefined)	4.1	-18.2	3.9	5.5	-20.0
O=C(O)c1cccc(-n2c(/C=C/c3cccc([N+](=O)[O-])c3)nc3ccccc3c2=O)c1	-1.9	2.2	0.4	-1.9	0.9
CN(C)S(=O)(=O)c1cccc(NC(=O)c2cc([N+](=O)[O-])ccc2N2CCCCC2)c1	-4.2	x	45.7*	0.4	11.2
SMILES	LYPLA1 inh	Fam108B counter	PME-1 primary	LYPLA2 inh	PREPL inhibitor
COc1cc(/C=C2/C(=O)NN(c3cccc(Cl)c3)C2=O)cc(OC)c1O	0.7	3.0	6.5	8.3	6.7
O=C(Nc1ccc([N+](=O)[O-])cc1)Nc1nc(-c2ccc(Cl)s2)cs1	-24.4	11.4	44.5*	-15.0	4.7
NS(=O)(=O)c1ccc(Nc2nc(-c3ccc(F)cc3)cs2)cc1	-3.9	3.0	7.0	-4.8	13.2
O=C(COC(=O)c1ccc([N+](=O)[O-])s1)Nc1ccc(F)cc1	2.4	x	7.8	4.8	4.5
Cc1ccc(N=Nc2ccc(O)c3ncccc23)cc1C	-2.2	0.8	8.6	-0.8	4.5
O=C(N/N=C/c1sc(N2CCOCC2)nc1-c1ccccc1)c1ccccc1Cl	1.2	5.0	-0.2	5.1	9.6

Screening data deposited in PubChem by The Scripps Research Institute Molecular Screening Center.
